# Sampled rows, rich in hits. Any-hit rate of the full collection: about 3.7%.
# Anthrax LF prot = anthrax lethal factor protease inhibition. multiplex microsphere protease cleavage assay, LF. inhibition, % at 10 µM. 0.12% of 360,000 active. AID 588501; also: plate controls were buffer without enzyme for full effect and enzyme alone for no effect
# Target sequence (P15917 whole entry, looked up): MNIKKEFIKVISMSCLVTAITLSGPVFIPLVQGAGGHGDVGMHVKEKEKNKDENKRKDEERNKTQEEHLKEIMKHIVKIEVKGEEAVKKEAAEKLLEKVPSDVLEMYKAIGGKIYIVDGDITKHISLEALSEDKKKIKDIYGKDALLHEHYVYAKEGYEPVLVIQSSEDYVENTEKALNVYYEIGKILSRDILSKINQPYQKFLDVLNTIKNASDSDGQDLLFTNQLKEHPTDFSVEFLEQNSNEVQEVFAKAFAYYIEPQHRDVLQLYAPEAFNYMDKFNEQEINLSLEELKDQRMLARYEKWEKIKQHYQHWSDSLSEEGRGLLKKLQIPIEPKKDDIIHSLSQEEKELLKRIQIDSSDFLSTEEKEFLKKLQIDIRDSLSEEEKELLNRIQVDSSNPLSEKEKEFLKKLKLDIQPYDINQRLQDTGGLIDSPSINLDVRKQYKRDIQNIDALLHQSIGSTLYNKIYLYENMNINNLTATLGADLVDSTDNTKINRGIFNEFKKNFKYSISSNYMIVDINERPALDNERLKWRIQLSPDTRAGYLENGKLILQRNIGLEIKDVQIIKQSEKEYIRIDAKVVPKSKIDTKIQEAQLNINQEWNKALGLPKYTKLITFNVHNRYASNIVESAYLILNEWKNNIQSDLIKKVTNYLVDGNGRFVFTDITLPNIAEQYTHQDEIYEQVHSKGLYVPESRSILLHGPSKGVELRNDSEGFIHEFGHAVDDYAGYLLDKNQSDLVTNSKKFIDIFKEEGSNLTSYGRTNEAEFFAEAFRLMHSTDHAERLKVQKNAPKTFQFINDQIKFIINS
# Bead autofluor = flagged as autofluorescent in microsphere protease counterscreen | 3.1% of 360,000 active | compound autofluorescence counterscreen, microsphere flow cytometry; active compounds read high | fluorescence intensity (no concentration beside the values); in the data active = fluorescence intensity above about 16000; inconclusive = no clear call, values can overlap the other calls
# BH1578 lux ind = induces V. cholerae light production without autoinducers; 0.16% of 350,000 active; AID 588436; V. cholerae BH1578 lux reporter, luminescence, 6 h; activation, % at 18.7 µM; in the data active = activation mostly above about 9.7%, no sharp cut-off; inconclusive = no clear call, values can overlap the other calls; inactive = mostly below about 3.7%
# BoNT A protease = BoNT A light chain protease inhibition. AID 588499. 0.17% of 360,000 active. inhibition, % at 10 µM. multiplex microsphere protease substrate cleavage, flow cytometry; also: plate controls were buffer without enzyme for full effect and enzyme alone for no effect
# BoNT F protease = BoNT F light chain protease inhibition. 0.22% of 360,000 active. inhibition, % at 10 µM. AID 588497. Multiplex microsphere protease cleavage assay, flow cytometry; in the data active = inhibition above about 35%, passing the limit was not always enough; inconclusive = no clear call, values can overlap the other calls; also: plate controls were buffer without enzyme for full effect and enzyme alone for no effect
# BJeLR lethal = kills HRASV12-expressing BJeLR cells | BJeLR (HRASV12) viability, CellTiter-Glo ATP luminescence, 48 h | inhibition, % (test concentration not listed) | 0.17% of 300,000 active; in the data active = inhibition above about 50%; inconclusive = no clear call, values can overlap the other calls
# An asterisk follows results filed as active; i = inactive; ? = inconclusive; . = not tested or not shown. Rule as the data show it, unless noted: active = inhibition above about 30%; inconclusive = no clear call, values can overlap the other calls; inactive = below that.
SMILES,Anthrax LF prot,Bead autofluor,BH1578 lux ind,BoNT A protease,BoNT F protease,BJeLR lethal
CCOc1ccc(C2C(C(N)=O)=C(C)Nc3ncnn32)cc1OC (configuration not stated),3.1,3082,-1.3,-3.0,8.5,-2.9
C[C@H]1COc2cc(N(C)CCO)ccc2S(=O)(=O)N1,-2.3,5030,.,0.5,0.6,.
COC(=O)[C@]1(C)N[C@H](CN(C)S(=O)(=O)c2ccc(F)cc2)[C@@H]2C(=O)N(C)C(=O)[C@@H]21,-4.4,3580,-6.7,-0.6,-0.2,.
Cc1cc(=O)n2c(nc3ccccc32)[nH]1,-1.1,24029*,4.9,-1.5,-1.5,2.5
C=CCSc1ncccc1C(=O)NCc1ccccc1,-3.0,21460*,i,3.0,3.3,-10.5
Cc1onc(-c2ccccc2Cl)c1C(=O)NCC(=O)O,-8.4,9391,0.3,-0.1,-0.5,-10.7
CC1(NC(=O)c2cc(S(=O)(=O)N3CCCCC3)ccc2Cl)CCS(=O)(=O)C1 (configuration not stated),-0.2,24171*,-2.0,-1.8,-0.7,4.9
CN(C)C(=O)N1CCc2ccc([N+](=O)[O-])cc21,1.5,3406,i,-0.5,0.7,.
CC1Nc2ncnc(N3CCc4ccccc4C3)c2N(Cc2ccccc2)C1=O (configuration not stated),3.6,5748,.,1.0,-6.4,.
CCCc1nc2n[nH]c(N)c2c2c1COC(C)(C)C2,1.0,21384*,-0.2,2.5,2.4,-7.2
CC(C)N1CCC1(C)C(=O)Nc1ccccc1OC(F)F (configuration not stated),0.2,4263,-5.0,-0.4,-0.2,.
Cc1ccc(-n2c(Cc3cccn3C)nnc2SCC(=O)NCc2ccc3c(c2)OCO3)cc1,-7.4,21493*,i,2.6,2.8,8.6
CCc1c(C)c2cc(Cl)c(O)c(CN(C)C)c2oc1=O,0.7,17210*,-0.2,?,-6.7,19.1
c1nc(NC2CCCCC2)c2[nH]cnc2n1,1.8,19676*,i,-0.1,0.4,-7.2
O=C1N=C(N2CCOCC2)S/C1=C1\C(=O)N(Cc2ccccc2)c2ccccc21,-2.8,16736*,-0.2,-0.7,-1.7,11.8
COc1ccc(CNC(=O)Cn2cnc3c(=O)n(C)c(=O)n(C)c32)cc1,0.0,21079*,-0.2,-3.1,-3.5,-11.7
CCCn1nc(C(=O)Nc2cc(C(=O)OC)ccc2C)c2ccccc2c1=O,-0.5,8276,-5.6,-1.3,5.2,8.0
COCCNC(=S)NNC(=O)c1ccco1,-2.1,23531*,0.1,-1.4,-1.9,1.9
O=C(NCC1CC1)c1cccs1,-9.3,4832,.,-0.2,-14.4,.
Cc1onc(-c2ccccc2)c1C(=O)OCC(=O)Nc1ccccc1Cl,-1.1,4333,4.0,-0.7,-1.9,.
Nc1ccn([C@@H]2O[C@H](C(=O)Nc3ccc(Oc4ccccc4)nc3)[C@@H](O)[C@H]2O)c(=O)n1,0.2,6047,.,-0.2,0.9,.
CC1=CC(C)(C)N2C(=O)C3(C(C#N)=C(N)OC4=C3C(=O)CCC4)c3c(C)c(C)cc1c32 (configuration not stated),-2.1,17514*,-5.3,-3.7,-5.8,-2.3
CC(NC(=O)Cn1cnc([N+](=O)[O-])n1)c1ccccc1 (configuration not stated),-2.7,4334,.,-2.6,-55.7,1.1
COc1ccc(C(CNC(=O)c2cccc(NS(=O)(=O)c3ccccc3)c2)N2CCCC2)cc1 (configuration not stated),-4.9,6451,i,-4.0,4.4,.
Cc1nc2ccc(C(=O)Nc3ccc4c(c3)OCC(=O)N4)cn2c1N(C)C(=O)CCc1ccccc1,4.0,3706,i,-0.2,-2.5,.
SMILES,Anthrax LF prot,Bead autofluor,BH1578 lux ind,BoNT A protease,BoNT F protease,BJeLR lethal
CCc1cc(C(=O)NNC(=S)Nc2ccccc2C)cs1,-6.1,9786,-0.2,-0.7,8.3,3.1
O=c1[nH]c(SCc2ccccc2Cl)nc2c1CCCC2,1.0,20115*,i,-1.3,-2.6,0.9
COc1cc(CNC(=O)c2cc(-c3cc(Cl)ccc3OC)n[nH]2)cc(OC)c1,0.5,3849,i,0.1,-5.1,.
Cc1nc2c(=O)oc3ccccc3c2n1-c1ccccc1,-8.1,3218,-0.2,-0.8,-5.0,-4.4
CC(=NNC(=S)Nc1cccc(Cl)c1)c1ccccn1,41.1*,4466,.,10.5,62.8*,.
CC1(c2ccccc2)CC(C)(C)N2C(=O)C3(C(C#N)=C(N)Oc4cc(O)ccc43)c3cccc1c32 (configuration not stated),-3.1,8403,i,-1.2,-3.7,1.9
CN(C)c1ccc(/C=C/c2ccc3ccccc3n2)cc1,18.7,4319,-0.7,2.5,-63.0,71.3*
CCCCOc1ccc(/C(O)=C(\C#N)c2nc3ccccc3[nH]2)cc1,17.0,3997,i,-1.2,42.1*,4.5
CCN(CC)C(=O)C1CCCN(Cc2ccc(OC)c(C)c2)C1 (configuration not stated),-2.0,16141*,i,1.8,2.1,3.6
CCc1cc(-c2cnnn2Cc2ccccc2)ccc1-c1cn(CC(C)C)nn1,-10.9,2907,-0.6,-0.1,0.2,.
CCOC(=O)c1cc(-c2ccc(N)cc2)sc1N,-3.2,18171*,i,10.2,2.0,8.5
Cc1ccnc(N2CCC(C(=O)Nc3ccc4c(c3)CCC4)CC2)n1,-1.5,17140*,i,-0.6,-3.8,6.8
CCn1c(-c2cc(-c3cccc(OC)c3)nc3ccccc23)n[nH]c1=S,-3.9,19974*,i,2.0,1.9,-0.1
CC(=O)c1ccc(NC(=O)COC(=O)CCC(=O)c2cccs2)cc1,-2.2,9166,-0.3,-0.7,-3.4,10.5
CCOC(=O)C1=C(C)Nc2nnnn2C1c1ccccc1Cl (configuration not stated),-1.6,3626,0.4,0.3,21.5,.
O=C(CSCC(=O)Nc1ccccc1)N/N=C/c1c(O)ccc2ccccc12,6.4,23512*,-0.3,4.6,-2.3,11.4
O=P(OC1CCCCC1)(OC1CCCCC1)C(O)c1ccc(Cl)cc1Cl (configuration not stated),-7.2,9572,.,1.1,-1.9,-5.8
CCOc1ccc(CC(=O)Nc2sc(Cc3ccccc3)cc2C(N)=O)cc1OCC,-1.8,17390*,-1.0,-4.7,-7.5,3.5
CCCCOc1ccc(C2C3CN(C(=O)OCC)CC=C3C(C#N)=C(N)C2(C#N)C#N)cc1OC (configuration not stated),0.9,23656*,-0.2,-0.8,-1.1,-13.7
CC(C)(Oc1ccc(Cl)cc1)C(=O)OCC(=O)Nc1ncc(Cl)cc1Cl,-4.9,22776*,-12.5,0.4,-0.6,-1.2

# Assay outcomes from PubChem BioAssay.
